Results: PubChem BioAssay (NCATS)
Values joined by “and” are separate entries in the source; they are usually repeats but may differ in a detail not shown here. Identical values can stand only once. Records with an inconclusive call do not appear. A structure can be active in one record and inactive in another. Active and inactive are the calls of the source. Calls follow the shape of the dose curve; as a rule, active = well fitted curve in the direction sought with a large enough effect; inconclusive = small, poorly fitted or top-dose-only effect, or another doubt; inactive = no such curve, though single readings can be large; an effect the other way counts as inactive or inconclusive.

Assays:
[1] = Viability qHTS for spleen associated tyrosine kinase inhibitor (SYKi) drug resistant MV4-11 cells (AID 1963824); also: nearly all actives have a fitted effect of over 35% in size; also: potency is read from the fitted curve at half-maximal effect
Procedure, shortened: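 SYK inhibitor-resistant MV4-11 AML cells, 500 per well, added to predispensed compounds and incubated 72 hr at 37 C, 5% CO2. Viability measured by CellTiter-Glo luminescence after 10 min at room temperature.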

[2] = Quantitative highthroughput screen to assess conditional lethalithy of NOMO1 cells grown in RPMI1640 with untreated serum (RPMI+s) (AID 1963876); also: nearly all actives have a fitted effect of over 35% in size; also: potency is read from the fitted curve at half-maximal effect;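 as to Viability: 100% = DMSO wells and 0% = empty wells without cells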
Procedure, shortened: (§1)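 Each medium arm—HPLM with 10% dialyzed FBS, or RPMI1640 with 5 mM glucose and 10% untreated or dialyzed FBS—was screened against an 11-point, 3-fold compound titration for 48 h at 37 °C, with CellTiter-Glo luminescence as endpoint.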

[3] = Cellular viability qHTS for adrenocortical cancer (ACC) cell line NCI-H295R (AID 1963990); also: nearly all actives have a fitted effect of over 60% in size; also: potency is read from the fitted curve at half-maximal effect
Procedure, shortened: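 IC50 and maximal efficacy derive from four-parameter logistic modelling of titration curves, with reads scaled between DMSO-only wells (0%) and doxorubicin hydrochloride (100% inhibition). Compounds spanned up to 46 uM over 48 h.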

[4] = Quantitative highthroughput screen to assess conditional lethalithy of NOMO1 cells grown in RPMI1640 with dialyzed fetal bovine serum (RPMI+ds) (AID 1963877); also: nearly all actives have a fitted effect of over 30% in size; also: potency is read from the fitted curve at half-maximal effect;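 as to Viability: series mostly up to about 46 µM; 100% = DMSO control wells and 0% = empty wells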
Procedure, shortened: as §1

[5] = Quantitative highthroughput screen to assess conditional lethalithy of NOMO1 cells grown in Human Plasma-Like Medium with dialyzed fetal bovine serum (HPLM+ds) (AID 1963878);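 also: 100% = DMSO wells and 0% = empty wells on each plate; nearly all actives have a fitted effect of over 35% in size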
Procedure, shortened: as §1

[6] = Quantitative highthroughput screen to assess conditional lethalithy of P12 Ichikawa cells grown in RPMI1640 with dialyzed fetal bovine serum (RPMI+ds) (AID 1963880); conditions: Potency: P12-Ichikawa viability; also: nearly all actives have a fitted effect of over 35% in size; also: potency is read from the fitted curve at half-maximal effect;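 as to Viability: 100% = DMSO wells and 0% = empty wells on each plate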
Procedure, shortened: as §1

[7] = Quantitative highthroughput screen to assess conditional lethalithy of P12 Ichikawa cells grown in RPMI1640 with untreated serum (RPMI+s) (AID 1963881); conditions: Potency: viability
Procedure, shortened: as §1

[8] = Quantitative highthroughput screen to assess conditional lethalithy of SEM cells grown in Human Plasma-Like Medium with dialyzed fetal bovine serum (HPLM+ds) (AID 1963882); also: nearly all actives have a fitted effect of over 35% in size; also: potency is read from the fitted curve at half-maximal effect; as to Viability: series mostly up to about 46 µM
Procedure, shortened: as §1

[9] = Quantitative highthroughput screen to assess conditional lethalithy of SEM cells grown in RPMI1640 with dialyzed fetal bovine serum (RPMI+ds) (AID 1963884); also: nearly all actives have a fitted effect of over 35% in size; also: potency is read from the fitted curve at half-maximal effect;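 as to Viability: series mostly up to about 46 µM; 100% = DMSO control wells and 0% = empty wells without cells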
Procedure, shortened: as §1

[10] = Quantitative highthroughput screen to assess conditional lethalithy of P12 Ichikawa cells grown in Human Plasma-Like Medium with dialyzed fetal bovine serum (HPLM+ds) (AID 1963879); conditions: Potency: viability
Procedure, shortened: as §1

[11] = Quantitative highthroughput screen to assess conditional lethalithy of SEM cells grown in RPMI1640 with unreated serum (RPMI+s) (AID 1963883); also: nearly all actives have a fitted effect of over 35% in size; also: potency is read from the fitted curve at half-maximal effect;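 as to Viability: 100% = DMSO wells and 0% = empty wells without cells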
Procedure, shortened: as §1

[12] = Cellular viability qHTS for adrenocortical cancer (ACC) cell line SW-13 (AID 1963989); conditions: SW-13 ACC cells viability, CellTiter-Glo, 48 h; activity (max response): stronger effect = lower value; also: nearly all actives have a fitted effect of over 65% in size; also: potency is read from the fitted curve at half-maximal effect;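 as to activity (max response): cells grown in serum-free medium with ITS supplement; % is scaled to controls: 0 for no effect and ±100 for the full control effect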
Procedure, shortened: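 Luminescent ATP read-out (CellTiter-Glo, 20 min at room temperature) measured metabolically competent SW-13 cells after 48 h compound treatment. Final concentrations spanned up to 46 uM; bortezomib served as positive control.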

CN(C)CCN(C)C(=O)c1ccc(NC(=O)Nc2ccc(-c3nc(N4CCOCC4)c4ccn(CC(F)(F)F)c4n3)cc2)cc1
Potency [1]: 0.0525 µM (active) | Potency [2]: 0.132 µM (active) | Potency [3]: 3.16 µM (active)

CC(=O)OC1C(C)OC(Oc2c(-c3ccc(O)cc3)oc3cc(O)cc(O)c3c2=O)C(O)C1OC(C)=O (configuration not stated)
Potency [1]: 20.9 µM (active) | Potency [4]: inactive | Potency [5]: inactive | Potency [6]: inactive | Potency [7]: inactive | Potency [8]: inactive | Potency [9]: inactive

CCCNCC(O)COc1ccccc1C(=O)CCc1ccccc1 (configuration not stated)
Potency [1]: 15 µM (active) and 16.6 µM (active) | Potency [4]: inactive | Potency [5]: inactive | Potency [10]: inactive | Potency [6]: inactive | Potency [7]: inactive | Potency [8]: inactive | Potency [11]: inactive

CN(C)c1ccc(-c2nc3ncc(Cl)c(N4CCN(CC(=O)Nc5nccs5)CC4)c3[nH]2)cc1
Potency [1]: 0.645 µM (active) | Potency [2]: inactive | Potency [10]: inactive | Potency [7]: inactive | activity (max response) [12]: -12.9% (inactive) | Potency [3]: inactive

CC(C)OC(=O)OCOP(=O)(CO[C@H](C)Cn1cnc2c(N)ncnc21)OCOC(=O)OC(C)C
Potency [1]: 9.44 µM (active) | Potency [4]: 23.5 µM (active) | Potency [10]: inactive | Potency [6]: inactive | Potency [3]: inactive

OCCN(CCO)c1nc(N2CCCCC2)c2nc(N(CCO)CCO)nc(N3CCCCC3)c2n1
Potency [1]: 18.8 µM (active) and 14.8 µM (active) | Potency [2]: inactive | Potency [8]: inactive | Potency [12]: 5.17 µM (active) | activity (max response) [12]: -9.57% (inactive) | Potency [3]: 1.46 µM (active) and inactive

CN1CCc2c(n(Cc3ccc(C(=O)NO)cc3)c3ccccc23)C1
Potency [4]: inactive

NCCCC(O)(P(=O)(O)O)P(=O)(O)O
Potency [4]: 16.6 µM (active)

O=C(O)C[C@H]1CCc2c1[nH]c1ccc(OCc3ccc(C4CCCC4)c(C(F)(F)F)c3)cc21
Potency [1]: 7.42 µM (active) | activity (max response) [12]: 5.55% (inactive)

Nc1ncn([C@H]2C[C@H](O)[C@@H](CO)O2)c(=O)n1
Potency [1]: 4.68 µM (active) | Potency [8]: 2.96 µM (active) | Potency [11]: 2.64 µM (active) | activity (max response) [12]: -13% (inactive) and -6.12% (inactive) | Potency [3]: inactive

CC(C)(C)C[C@H]1N[C@@H](C(=O)NC2CCC(O)CC2)[C@H](c2cccc(Cl)c2F)[C@@]12C(=O)Nc1cc(Cl)ccc12 (some centres not stated)
Potency [1]: 6.61 µM (active) | Potency [12]: 25.1 µM (active)

CS(=O)(=O)N(Cc1ccco1)CC(O)Cn1c2ccccc2c2ccccc21 (configuration not stated)
Potency [1]: 16.4 µM (active) and 16.6 µM (active) | Potency [8]: 18.7 µM (active) | Potency [11]: 14.8 µM (active) | Potency [9]: 5.9 µM (active) | Potency [3]: inactive

COc1cc(N)c(Cl)cc1C(=O)NC1CCN(Cc2ccccc2)CC1
Potency [1]: inactive | activity (max response) [12]: -15.7% (inactive)

O=C1OC2(CCC(C(=O)Nc3ccn(-c4ccccc4F)n3)CC2)c2cnccc21 (configuration not stated)
Potency [1]: 4.17 µM (active) | activity (max response) [12]: -3.21% (inactive)

Cn1cncc1[C@@](N)(c1ccc(Cl)cc1)c1ccc2c(c1)c(-c1cccc(Cl)c1)cc(=O)n2C
Potency [1]: 2.35 µM (active) | Potency [9]: 3.72 µM (active) | Potency [3]: inactive

CN1CCN(CCCNc2ncc(Cl)c(-c3cc4c(C(=O)NC5CC5)cccc4s3)n2)CC1
Potency [1]: 18.6 µM (active) | activity (max response) [12]: 0.565% (inactive)

CO[C@H]1/C=C/O[C@@]2(C)Oc3c(C)c(O)c4c(O)c(c5c(nc6cc(C)ccn65)c4c3C2=O)NC(=O)/C(C)=C\C=C\[C@H](C)[C@H](O)[C@@H](C)[C@@H](O)[C@@H](C)[C@H](OC(C)=O)[C@@H]1C
Potency [1]: 14.8 µM (active) | Potency [12]: 25.1 µM (active)

CC(C)C(=O)OCC(=O)[C@@]12O[C@H](C3CCCCC3)O[C@@H]1C[C@H]1[C@@H]3CCC4=CC(=O)C=C[C@]4(C)[C@H]3[C@@H](O)C[C@@]12C
Potency [1]: 2.95 µM (active) | activity (max response) [12]: -10.3% (inactive)

Nc1nc(N)c2nc(CNc3ccc(C(=O)NC(CCC(=O)O)C(=O)O)cc3)cnc2n1 (configuration not stated)
Potency [1]: 0.0148 µM (active) | Potency [11]: 0.0418 µM (active)

O=c1ncn2nc(Sc3ccc(F)cc3F)ccc2c1-c1c(Cl)cccc1Cl
Potency [1]: 8.2 µM (active) | Potency [11]: 16.6 µM (active) | activity (max response) [12]: -0.752% (inactive)

O=C(NO)C1(CS(=O)(=O)c2ccc(Oc3ccc(Cl)cc3)cc2)CCOCC1
Potency [1]: 16.6 µM (active) | Potency [12]: 25.1 µM (active)

C[C@H]1C[C@@H](n2c(Nc3ccc(OC(F)(F)F)cc3)nc3cc(CCC(=O)O)ccc32)CC(C)(C)C1
Potency [1]: 10.5 µM (active) | activity (max response) [12]: -13.1% (inactive)

CCN(CC)CCCCNc1ncc2cc(-c3cc(OC)cc(OC)c3)c(NC(=O)NC(C)(C)C)nc2n1
Potency [1]: 5.8 µM (active) and 9.34 µM (active) | Potency [8]: 14.8 µM (active) | Potency [11]: 16.6 µM (active) | Potency [12]: 28.2 µM (active) | Potency [3]: 25.1 µM (active)

COc1ccc(Cl)c(Nc2ncnc3cc(OCC4CCN(C)CC4)c(OC)cc23)c1
Potency [1]: 5.17 µM (active) | Potency [12]: 15.8 µM (active)

CC(C)C(=O)Nc1cccc(C2CN3CCSC3=N2)c1 (configuration not stated)
Potency [1]: inactive | activity (max response) [12]: -3.96% (inactive)

Nc1ncnc2c1nc(Cl)n2[C@@H]1O[C@H](CO)[C@@H](O)[C@@H]1O
Potency [1]: 2.95 µM (active) | Potency [8]: 11.8 µM (active) | Potency [11]: 14.8 µM (active) | Potency [9]: 8.33 µM (active)

Cc1cc(-c2cnn3c(NCC4CC(C)(O)C4)cc(Oc4cccnc4)nc23)ccc1C(=O)NC1CC1 (configuration not stated)
Potency [1]: 0.118 µM (active) | activity (max response) [12]: -6.44% (inactive)

CC(C)C(=O)OCc1cccc(OC(=O)[C@@H]2N3C(=O)[C@@H](NC(=O)Cc4ccccc4)[C@H]3SC2(C)C)c1
Potency [1]: 7.5 µM (active) | activity (max response) [12]: 14.5% (inactive)

CCN(CC)CCOC(=O)C(Cc1cccc2ccccc12)CC1CCCO1 (configuration not stated)
Potency [1]: inactive | activity (max response) [12]: -10.7% (inactive)

COc1cc(S(C)(=O)=O)ccc1Nc1nc2ccc(-c3ccc(NC(=O)[C@H](C)c4ccc(F)cc4)cc3)cn2n1
Potency [1]: 0.468 µM (active) | activity (max response) [12]: -19.6% (inactive)

Cc1cc(Nc2cc(NC(=O)c3c(Cl)cccc3Cl)ccn2)nc(N)n1
Potency [1]: 0.164 µM (active) | Potency [6]: 1.18 µM (active) | Potency [9]: 1.05 µM (active)
